# About 1,200 (3.2%) of roughly 38,000 compounds showed an effect of 50% or more. The median lay at about -58%. The sample as a whole holds a higher share of strong results than the screen did.
# System: Plasmodium falciparum
# Experiment: Calibr Malaria Delayed Death Assay SOP
# Type: functional, organism-based
# Design: scale not given: in the data most compounds retested in dose-response had high values
# Conditions: concentration 4.99e-06 (unit not given; other assays of the set use mol/L)
row,SMILES,Percent Effect
1,OC[C@@H]1CCCN1c1nccc(-c2c[nH]nc2-c2ccncc2)n1,66.81%
2,Fc1ccc(CN2CCCCC2Cn2cncn2)c2ncccc12 (stereo unspecified),64.52%
3,Cc1nn(C)c(N2CCCN(C)CC2)c1CNC(=O)CC(C)(C)C,-44.23%
4,CNC(=O)C1(c2cnccn2)CCCN1C(=O)c1cccnc1OC (stereo unspecified),-138.6%
5,CCc1c(C)nc2ccccc2c1N1CCC(C(=O)NC)CC1,51%
6,COc1cc(C(C)=O)ccc1OCCNCc1ccco1.Cl,-1.065%
7,Cc1nc2c(c(NCc3nc4ccccc4s3)n1)CCNCC2,71.13%
8,Cc1cccc(-n2cc(CN3CCN(C)[C@@H]4CS(=O)(=O)C[C@@H]43)cn2)c1,-99.09%
9,CS(=O)(=O)CCNC(=O)Nc1sc2ccccc2c1Cl,-106.1%
10,CN(Cc1ccco1)C[C@@H]1OC[C@H]2CN(Cc3nccs3)CC[C@H]21.O=C(O)C(F)(F)F.O=C(O)C(F)(F)F,-54.97%
11,O=C1NCC(C(=O)Nc2ncc(Cc3ccc(F)cc3F)s2)N1 (stereo unspecified),-63.93%
12,CN(CC1CCN(CCO)CC1)CC(O)c1ccc(F)c(F)c1 (stereo unspecified),76.36%
13,CN1CC(=O)N(c2ccccc2)CC12CCN(CCO)C2.O=C(O)C(F)(F)F.O=C(O)C(F)(F)F (stereo unspecified),-19.33%
14,CCOCCN1CCN([C@@H]2c3ccccc3C3(CCNCC3)[C@H]2O)CC1,-70.37%
15,CN(C)c1nc(NCCc2cnccn2)ncc1F,-28.24%
16,O=S(=O)(NCC(O)c1cccs1)c1ccccc1Cl (stereo unspecified),-35.17%
17,CCSc1ccccc1C(=O)NCCN1CCC(c2cccs2)CC1,28.22%
18,O=C1CC2(CCN(Cc3ccsc3)C2)CN1c1ccc2c(c1)OCO2 (stereo unspecified),-25.08%
19,O=C(C1CC1)N1CCC(c2nc(-c3ccccc3)n[nH]2)CC1,-99.03%
20,Cc1ncc(CNC(=O)CCc2ccccc2F)c(C2CCCN2C)n1 (stereo unspecified),-31.11%
21,COC(=O)COn1c(SC)nc2ccccc2c1=O,-26.25%
22,Cc1cccnc1CN(C)c1ncnc2[nH]ccc12,-141.2%
23,Cl.Cl.OC(CN1CCN(Cc2cc(F)ccc2F)CC1)C1CC1 (stereo unspecified),0.4009%
24,CCc1nc(CN(C)C(=O)c2ccc(OCCCOC)nc2)cs1,-70.62%
25,Cn1ncc2c1CCCC2NCc1ccc(OCc2cccnc2)cc1 (stereo unspecified),4.43%
26,CN(Cc1nnc(C2CC2)n1C)S(=O)(=O)Cc1ccccc1F,-39.05%

# Reference: ChEMBL document CHEMBL3988442, “University of Dundee, Small-Polar-MMV Screening Library” (2021)
